Laboratory results reported in PubChem BioAssay (NCATS).
“And” between values parts separate entries of the source, which are not always exact repeats. Equal values may be shown once. Inconclusive results are not listed. Where a call stands in place of a potency, no number is given. The source made the active and inactive calls. Unless noted, calls follow the shape of the full dose curve.

Experiments:
[1] = target: Bile acid receptor (Homo sapiens) (UniProt Q96RI1); assay: qHTS assay for small molecule antagonists of farnesoid X receptor signaling (AID 588526)
How it was run: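 Antagonist mode: titrated compounds tested against chenodeoxycholic acid stimulation (normalized to 50 uM CDCA and DMSO) in GeneBLAzer HEK293T cells for 16 h. Beta-lactamase read by CCF4 fluorescence; IC50 from Hill fits.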

[2] = target: Bile acid receptor (Homo sapiens) (UniProt Q96RI1); assay: qHTS assay for small molecule agonists of farnesoid X receptor signaling (AID 588527); conditions: HEK293T FXR-UAS-bla, beta-lactamase ratio, 16 h; stronger effect = higher value; also: series mostly up to about 77 µM
How it was run: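 Read-out: beta-lactamase reporter fluorescence with CCF4 substrate in GeneBLAzer FXR-UAS-bla HEK293T cells, after 16 h compound exposure at 37 C. Response scaled between DMSO basal (0%) and chenodeoxycholic acid at 100 uM (100%).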

[3] = target: Glucocorticoid receptor (Homo sapiens) (UniProt P04150); assay: qHTS assay for small molecule agonists of glucocorticoid receptor signaling (AID 588532; active = well fitted curve in the direction sought with a large enough effect in the signal ratio, with a control signal flat; the % refers to the signal ratio); conditions: HeLa MMTV-bla, beta-lactamase ratio, agonist, 18 h; stronger effect = higher value; percent of dexamethasone control, DMSO zero
How it was run: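 MMTV-bla HeLa beta-lactamase reporter cells in 1% charcoal/dextran FBS medium, compounds up to 92 uM for 18 h at 37 C, CCF4 readout; normalized to 0.1 uM dexamethasone (100%), EC50 and efficacy from Hill fits.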

[4] = qHTS assay for small molecule antagonists of peroxisome proliferator-activated receptor delta signaling (AID 588535; active = well fitted inhibition curve with a large enough effect in the signal ratio, with a control signal flat, not every such curve was filed as active; the % refers to the signal ratio; also: potency is read from the fitted curve at half-maximal effect;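 as to max response: cells co-treated with a PPAR-delta agonist as stimulator during compound exposure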); conditions: HEK293T PPARd-UAS-bla, beta-lactamase FRET ratio, 18 h; 460 nm channel
How it was run: (§1)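 Cells were seeded at 4000 per well in assay medium containing 2% charcoal/dextran FBS and held 5 hrs at 37 C. Compounds were then added for 18 hrs. CCF4 substrate was applied for 2 hrs at room temperature before fluorescence reading.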

[5] = target: Peroxisome proliferator-activated receptor delta (Homo sapiens) (UniProt Q03181); assay: as above
How it was run: as §1

[6] = target: Estrogen receptor (Homo sapiens) (UniProt P03372); assay: qHTS assay for small molecule agonists of estrogen receptor alpha signaling (AID 588514); also: nearly all actives have a fitted effect of over 70% in size
How it was run: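 Reporter-gene assay. […] controls beta-lactamase in HEK 293 GripTite cells; after 18 hrs with compound, CCF4 substrate is added for 2 hrs and fluorescence is read.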

[7] = target: Glucocorticoid receptor (Homo sapiens) (UniProt P04150); assay: qHTS assay for small molecule antagonists of glucocorticoid receptor signaling (AID 588533; active = well fitted inhibition curve with a large enough effect in the signal ratio, with a control signal flat, not every such curve was filed as active; the % refers to the signal ratio;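 also: cells stimulated with 2 nM dexamethasone as agonist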; also: potency is read from the fitted curve at half-maximal effect)
How it was run: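 Antagonist-mode qHTS: compound titrations added to GRE-bla HeLa cells, then dexamethasone 2 nM final; 18 h, 37 C. CCF4 FRET fluorescence normalized to dexamethasone and DMSO; IC50 from Hill fit.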

[8] = target: Peroxisome proliferator-activated receptor delta (Homo sapiens) (UniProt Q03181); assay: qHTS assay for small molecule agonists of peroxisome proliferator-activated receptor delta signaling (AID 588534)
How it was run: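 Reporter cells were plated and held 5 hrs at 37 C before compounds were added. After 18 hrs at 37 C, CCF4 dye was loaded for 2 hrs at RT and fluorescence measured.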

[9] = target: Peroxisome proliferator-activated receptor gamma (Homo sapiens) (UniProt P37231); assay: qHTS assay for small molecule agonists of peroxisome proliferator-activated receptor gamma signaling (AID 588536; active = well fitted curve in the direction sought with a large enough effect in the signal ratio, with a control signal flat, not every such curve was filed as active; the % refers to the signal ratio)
How it was run: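 Test agents, titrated, stimulated HEK293 UAS-bla cells overnight (16 h, 37 C). Substrate CCF4 was then added for two hours at room temperature before fluorescence reading.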

[10] = target: Androgen receptor (Homo sapiens) (UniProt P10275); assay: qHTS assay for small molecule antagonists of androgen receptor signaling (AID 588516; active = well fitted curve in the direction sought with a large enough effect in the signal ratio, with a control signal flat, not every such curve was filed as active; the % refers to the signal ratio; also: potency is read from the fitted curve at half-maximal effect)
How it was run: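 Compounds tested in titration against 10 nM R1881 in AR-responsive bla reporter HEK 293 cells; CCF4 fluorescence (460/530 nm) after 16 h exposure gave IC50 and efficacy.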

Glucocorticoid receptor (Homo sapiens), sequence (P04150 whole entry, looked up): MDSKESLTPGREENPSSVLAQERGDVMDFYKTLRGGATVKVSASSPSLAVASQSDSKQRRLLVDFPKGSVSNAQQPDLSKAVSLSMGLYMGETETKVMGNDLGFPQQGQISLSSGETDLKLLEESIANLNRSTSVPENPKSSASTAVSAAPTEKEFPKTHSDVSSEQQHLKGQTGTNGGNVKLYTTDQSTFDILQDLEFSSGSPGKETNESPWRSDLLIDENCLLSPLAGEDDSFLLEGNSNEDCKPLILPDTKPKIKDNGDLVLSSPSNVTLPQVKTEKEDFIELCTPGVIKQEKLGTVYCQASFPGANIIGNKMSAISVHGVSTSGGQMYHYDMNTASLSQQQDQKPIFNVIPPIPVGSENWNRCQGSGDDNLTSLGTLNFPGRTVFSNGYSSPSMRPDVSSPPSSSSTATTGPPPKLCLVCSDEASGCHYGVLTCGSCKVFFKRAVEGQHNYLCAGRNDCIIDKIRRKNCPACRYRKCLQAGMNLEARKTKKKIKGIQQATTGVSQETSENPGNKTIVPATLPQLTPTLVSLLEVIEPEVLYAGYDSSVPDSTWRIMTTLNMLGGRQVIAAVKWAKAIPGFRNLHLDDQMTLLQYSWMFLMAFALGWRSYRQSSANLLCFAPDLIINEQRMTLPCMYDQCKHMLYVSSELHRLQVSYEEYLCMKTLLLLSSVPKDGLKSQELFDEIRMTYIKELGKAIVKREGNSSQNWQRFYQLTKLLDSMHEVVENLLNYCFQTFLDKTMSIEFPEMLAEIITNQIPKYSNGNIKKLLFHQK
Estrogen receptor (Homo sapiens), sequence (P03372 whole entry, looked up): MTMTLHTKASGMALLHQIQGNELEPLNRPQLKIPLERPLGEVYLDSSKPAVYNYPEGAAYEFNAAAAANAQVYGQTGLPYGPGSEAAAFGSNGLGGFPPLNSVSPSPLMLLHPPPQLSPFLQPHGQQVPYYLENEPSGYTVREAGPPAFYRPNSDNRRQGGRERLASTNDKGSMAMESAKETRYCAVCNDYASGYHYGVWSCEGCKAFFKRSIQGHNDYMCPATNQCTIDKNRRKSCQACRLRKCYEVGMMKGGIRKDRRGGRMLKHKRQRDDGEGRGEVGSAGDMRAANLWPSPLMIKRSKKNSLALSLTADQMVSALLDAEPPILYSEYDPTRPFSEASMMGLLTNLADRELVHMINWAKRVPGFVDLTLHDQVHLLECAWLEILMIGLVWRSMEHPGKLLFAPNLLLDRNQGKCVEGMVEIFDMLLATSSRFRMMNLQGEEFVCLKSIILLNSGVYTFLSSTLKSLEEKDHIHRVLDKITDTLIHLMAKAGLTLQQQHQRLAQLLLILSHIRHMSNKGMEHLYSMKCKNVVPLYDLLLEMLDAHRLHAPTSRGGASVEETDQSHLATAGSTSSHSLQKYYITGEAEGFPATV
Androgen receptor (Homo sapiens), sequence (P10275 whole entry, looked up): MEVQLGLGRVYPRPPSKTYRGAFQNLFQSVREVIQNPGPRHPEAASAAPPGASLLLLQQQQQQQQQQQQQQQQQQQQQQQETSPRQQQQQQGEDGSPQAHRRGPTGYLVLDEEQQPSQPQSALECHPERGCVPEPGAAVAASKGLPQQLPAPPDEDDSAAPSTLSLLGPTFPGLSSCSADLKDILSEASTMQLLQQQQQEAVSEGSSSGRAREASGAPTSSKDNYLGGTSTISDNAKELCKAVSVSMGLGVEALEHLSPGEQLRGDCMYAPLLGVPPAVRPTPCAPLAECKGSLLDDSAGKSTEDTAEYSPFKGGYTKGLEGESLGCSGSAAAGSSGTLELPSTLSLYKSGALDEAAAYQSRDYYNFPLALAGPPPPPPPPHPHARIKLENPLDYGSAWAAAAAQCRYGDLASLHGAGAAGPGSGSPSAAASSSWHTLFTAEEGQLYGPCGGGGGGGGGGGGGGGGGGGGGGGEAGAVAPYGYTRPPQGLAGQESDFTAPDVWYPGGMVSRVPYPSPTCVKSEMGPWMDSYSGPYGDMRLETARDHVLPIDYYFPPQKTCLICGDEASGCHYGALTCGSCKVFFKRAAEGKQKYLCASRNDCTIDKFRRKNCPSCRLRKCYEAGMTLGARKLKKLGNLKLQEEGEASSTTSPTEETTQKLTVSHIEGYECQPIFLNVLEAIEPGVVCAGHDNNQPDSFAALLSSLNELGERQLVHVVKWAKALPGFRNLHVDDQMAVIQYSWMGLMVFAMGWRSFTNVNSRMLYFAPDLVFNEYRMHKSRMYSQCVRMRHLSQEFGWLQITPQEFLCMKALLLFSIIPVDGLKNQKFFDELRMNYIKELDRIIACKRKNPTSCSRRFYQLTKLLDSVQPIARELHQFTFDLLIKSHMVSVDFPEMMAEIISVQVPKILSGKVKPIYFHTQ
Peroxisome proliferator-activated receptor delta (Homo sapiens), sequence (Q03181 whole entry, looked up): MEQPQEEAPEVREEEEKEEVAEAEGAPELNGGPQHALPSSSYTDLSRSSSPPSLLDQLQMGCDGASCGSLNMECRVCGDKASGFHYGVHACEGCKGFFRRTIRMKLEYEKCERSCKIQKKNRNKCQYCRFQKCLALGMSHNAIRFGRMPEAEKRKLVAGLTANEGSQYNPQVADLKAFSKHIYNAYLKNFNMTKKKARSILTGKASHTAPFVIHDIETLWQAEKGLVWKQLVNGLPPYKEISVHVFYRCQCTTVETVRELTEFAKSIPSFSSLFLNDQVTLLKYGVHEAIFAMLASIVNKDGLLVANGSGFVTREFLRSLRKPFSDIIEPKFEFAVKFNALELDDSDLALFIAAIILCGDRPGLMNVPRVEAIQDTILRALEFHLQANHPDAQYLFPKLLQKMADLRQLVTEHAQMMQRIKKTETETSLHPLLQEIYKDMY
Peroxisome proliferator-activated receptor gamma (Homo sapiens), sequence (P37231 whole entry, looked up): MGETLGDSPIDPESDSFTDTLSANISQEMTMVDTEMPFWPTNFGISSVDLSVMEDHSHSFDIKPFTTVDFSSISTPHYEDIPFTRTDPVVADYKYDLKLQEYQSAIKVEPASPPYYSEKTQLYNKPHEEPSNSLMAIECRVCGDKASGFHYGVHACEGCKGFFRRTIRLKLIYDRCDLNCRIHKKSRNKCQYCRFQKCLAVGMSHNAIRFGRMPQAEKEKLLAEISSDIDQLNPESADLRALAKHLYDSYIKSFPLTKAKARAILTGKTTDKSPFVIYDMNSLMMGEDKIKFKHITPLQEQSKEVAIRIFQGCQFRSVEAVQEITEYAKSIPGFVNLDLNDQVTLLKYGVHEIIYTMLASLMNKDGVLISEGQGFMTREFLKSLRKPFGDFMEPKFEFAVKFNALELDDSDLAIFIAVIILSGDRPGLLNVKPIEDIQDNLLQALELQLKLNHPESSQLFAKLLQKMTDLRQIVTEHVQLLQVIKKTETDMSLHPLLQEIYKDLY
Bile acid receptor (Homo sapiens), sequence (Q96RI1 whole entry, looked up): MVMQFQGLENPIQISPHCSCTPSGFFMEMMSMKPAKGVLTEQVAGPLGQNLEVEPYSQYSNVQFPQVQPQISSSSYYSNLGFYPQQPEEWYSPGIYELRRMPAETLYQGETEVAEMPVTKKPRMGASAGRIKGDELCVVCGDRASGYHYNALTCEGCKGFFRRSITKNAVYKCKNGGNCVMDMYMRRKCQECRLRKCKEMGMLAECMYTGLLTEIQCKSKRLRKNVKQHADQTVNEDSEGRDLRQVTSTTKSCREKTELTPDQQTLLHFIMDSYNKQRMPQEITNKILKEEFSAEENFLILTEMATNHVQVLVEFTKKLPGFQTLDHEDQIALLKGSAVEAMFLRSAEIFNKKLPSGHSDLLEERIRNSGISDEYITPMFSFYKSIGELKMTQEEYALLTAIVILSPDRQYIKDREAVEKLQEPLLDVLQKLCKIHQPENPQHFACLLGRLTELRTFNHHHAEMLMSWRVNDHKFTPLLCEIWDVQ

SMILES | outcome [1] | activation [2] | activation [3] | max response [4] | Potency [5] | outcome [6] | Potency [7] | outcome [8] | outcome [9] | Potency [10]
CS(=O)(=O)c1ccc(C(=O)C2C(=O)CCCC2=O)c([N+](=O)[O-])c1 | inactive | -1.16% (inactive) | 6.35% (inactive) | 30.2% | inactive |  |  |  |  | 
CCOCCOC(C)=O |  |  | -2.6% (inactive) |  |  | inactive | inactive | inactive | inactive | 
CCCCC(CC)COC(=O)c1ccccc1C(=O)OCC(CC)CCCC (stereo unspecified) | inactive | 0.71% (inactive) and -2.22% (inactive) | 0.194% (inactive) and -1.46% (inactive) | -2.79% and 33.6% | inactive | inactive | inactive | inactive | inactive | 
Nc1cccc2c(N)cccc12 |  | -1.29% (inactive) and -1.59% (inactive) | -1.46% (inactive) | 0.56% | inactive |  |  | inactive |  | inactive
O=C(Oc1ccccc1)c1cccc(C(=O)Oc2ccccc2)c1 |  | 0.748% (inactive) |  |  |  |  |  |  |  | 
OCCCBr |  |  | -1.2% (inactive) |  |  | inactive | inactive |  | inactive | 
O=C(O)C(Cl)Cl |  |  | -0.327% (inactive) | -4.92% | inactive | inactive | inactive | inactive | inactive | 
O=[N+]([O-])c1c(Cl)c(Cl)cc(Cl)c1Cl | inactive | -1.27% (inactive) |  | -4.54% | inactive | inactive |  | inactive | inactive | 
CC(C)(O)C(=O)Nc1ccc([N+](=O)[O-])c(C(F)(F)F)c1 |  |  |  |  |  | inactive |  |  |  | 
Nc1ccc(Cl)cc1N | inactive | 0.723% (inactive) | 0.0302% (inactive) and -3.42% (inactive) |  |  |  | inactive |  | inactive | inactive
CCCCCC[C@H]1C(=O)O[C@H](C)[C@H](NC(=O)c2cccc(NC=O)c2O)C(=O)O[C@@H](C)[C@@H]1OC(=O)CC(C)C |  | -3.37% (inactive) | -11.1% (inactive) |  |  | inactive |  |  |  | 
O=S(=O)(c1ccc(Cl)cc1)c1ccc(Cl)cc1 |  |  | -2.41% (inactive) and 8.97% (inactive) | -8.84% and -18.1% and 9.46% | inactive | inactive | inactive | inactive | inactive | 
CCO/N=C(\CC)C1=C(O)CC(c2c(C)cc(C)cc2C)CC1=O (stereo unspecified) | inactive | 1.57% (inactive) | -3.56% (inactive) | 11.4% | inactive | inactive | inactive | inactive |  | inactive
Nc1ccc([N+](=O)[O-])cc1 | inactive | -1.05% (inactive) | 0.519% (inactive) |  |  |  |  |  | inactive | 
CCOP(=O)(NC(C)C)Oc1ccc(SC)c(C)c1 (stereo unspecified) | inactive | 5.65% (inactive) and 4.82% (inactive) | 3.01% (inactive) and -4.29% (inactive) | 97.8% | inactive |  |  | inactive | inactive | 
O=[N+]([O-])/N=C1\NCCN1Cc1ccc(Cl)nc1 | inactive | 1.01% (inactive) | 6.65% (inactive) |  |  | inactive | inactive |  | inactive | inactive
COCCOCCO |  |  |  | -0.0574% | inactive | inactive |  | inactive | inactive | 
c1ccc2occc2c1 |  | 3.58% (inactive) and 1.61% (inactive) |  |  |  | inactive |  |  |  | 
Nc1c(Cl)c(Cl)c(Cl)c(Cl)c1Cl |  |  |  | 13.6% | inactive |  |  | inactive | inactive | inactive
Nc1ccc([N+](=O)[O-])cc1O | inactive | -3.53% (inactive) and -2.23% (inactive) |  |  |  |  |  | inactive |  | 
O=C(O)COc1nc(Cl)c(Cl)cc1Cl | inactive | -0.709% (inactive) | -16% (inactive) | 110% | inactive | inactive | inactive |  |  | 
CC(=O)[O][Hg][c]1ccccc1 |  |  | 23.7% (inactive) | -98.8% | 2820 nM (active) |  | 141 nM (active) |  |  | 2240 nM (active)
C=CCC1=C(C)C(OC(=O)C2C(C=C(C)C)C2(C)C)CC1=O (stereo unspecified) |  | 7.39% (inactive) and 8.42% (inactive) | 11.4% (inactive) and 2.61% (inactive) |  |  | inactive | inactive |  | inactive | 
C=CC(=O)NCNC(=O)C=C |  |  | 4.39% (inactive) and -21.1% (inactive) | -23.6% | inactive | inactive | inactive | inactive | inactive | inactive
O=C(O)COc1ccccc1 |  |  | -4.12% (inactive) | 43.8% | inactive | inactive | inactive | inactive | inactive | 
COc1nn(CSP(=S)(OC)OC)c(=O)s1 | inactive | 3.32% (inactive) | 12.2% (inactive) |  |  | inactive | inactive | inactive |  | 
